Assay outcomes as filed in PubChem.
CD40 NFkB inh = CD40 pathway inhibition in BL2 cells. BL2 NF-kB luciferase reporter, CD40L-induced, 4 h. AID 1053188. inhibition, % at 10 µM. 83,000 compounds, 0.94% hits;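 active means mean inhibition of at least 50% with a set share of replicates also reaching that level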
Hits are given with their value; i = inactive. The sample as a whole holds a higher share of hits than the screen did.

SMILES	CD40 NFkB inh
C[C@H]1CN([C@@H](C)CO)C(=O)CCCn2nncc2CO[C@@H]1CN(C)C(=O)C1CCCCC1	i
Cc1ccccc1C(=O)N1CCC(C(=O)Nc2nc3ccc(F)cc3s2)CC1	56
COc1ccc2c(c1)CCc1c(C(=O)NCc3ccc(F)cc3)noc1-2	i
O=C(c1ccc([N+](=O)[O-])o1)N1CCN(c2nc3c(Cl)cccc3s2)CC1	i
C[C@H]1CN([C@@H](C)CO)C(=O)c2ccccc2-c2ccccc2CO[C@@H]1CN(C)S(=O)(=O)c1cccc(F)c1	i
COc1ccc(OCC(=O)c2c(O)c3ccccc3oc2=O)cc1	i
O=C(CN1CCOCC1)N[C@H]1CC[C@@H](CCNC(=O)C2CCCC2)O[C@@H]1CO	i
COc1ccc(C#Cc2cccc(-c3nc(C(=O)N4CCN(Cc5ccccc5)CC4)cc4c3[C@H](CCO)N(S(=O)C(C)(C)C)C4)c2)cc1OC (stereo not given in full)	i
